Source: PubChem BioAssay
The source made the active and inactive calls.

system: not listed separately; assay: change in splice reporter luminescence, either direction, cell-based, HEK293, spliceosome inhibition project, primary screen (AID 1101); settings: HEK293 splicing luciferase reporter, 24 h, higher = more signal, called active from +8 up or from −8 down;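 note: HEK293 cells carrying a splicing-competent luciferase reporter gene; test concentration not given here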

Compound	z-score
Cc1ccc(C(C)CC(O)C2C=CC3C(=O)N(c4ccccc4)C(=O)C3N2Nc2ccc(C#N)cc2)o1 (configuration not stated)	3.02 (inactive)
Cc1ccc(F)cc1S(=O)(=O)N[C@@H]1CCN(Cc2cccc3[nH]ccc23)C1	-0.44 (inactive)
O=C1C2C=CC(C(O)c3ccco3)N(Nc3ccccc3)C2C(=O)N1c1ccccc1 (configuration not stated)	0.14 (inactive)
CCOC(=O)C1=CCC(c2ccco2)N(S(=O)(=O)c2ccc(C)cc2)C1 (configuration not stated)	0.0407 (inactive)
O=C(NCCN1CCOCC1)[C@@H]1c2ccccc2C(=O)N(Cc2ccccc2)[C@H]1c1ccc(CO)cc1	-0.316 (inactive)
CCOC(=O)C1=C[C@@H](c2ccccc2)N(S(=O)(=O)c2ccc(C)cc2)[C@H]1c1ccccc1	-0.924 (inactive)
COCCOC(=O)N1C(=O)[C@@]2(c3cc(C#Cc4ccc(OC)cc4)ccc31)[C@H](c1ccc(OCCO)cc1)N1[C@H](c3ccccc3)[C@H](c3ccccc3)OC(=O)[C@H]1[C@@H]2C(=O)Nc1nc2ccccc2s1	-0.697 (inactive)
[N-]=[N+]=Nc1ccccc1C[C@]1(C(=O)O)N=C(c2ccc(OCCCO)cc2)O[C@H]1c1ccccc1N=[N+]=[N-]	-1.55 (inactive)
CC=CC(O)C1C=CC2C(=O)NC(=O)C2N1Nc1ccccn1 (configuration not stated)	1.12 (inactive)
CCOC(=O)C1=C[C@@H](C(C)(C)C)N(S(=O)(=O)c2ccc(C)cc2)[C@H]1c1ccccc1	1.07 (inactive)
COC(=O)[C@@]1(Cc2ccc(F)cc2)[C@H]2c3cc(C(=O)N4CCCC4)n(CC4CC4)c3C[C@H]2CN1C(=O)c1ccccc1	-0.761 (inactive)
CO[C@H]1O[C@H](CO)[C@@H](OC(=O)Nc2ccc(C#N)cc2)[C@@H]2OC(=O)[C@H](Cc3cccc(Br)c3)C/C=C/C[C@@H](Cc3cccc(Br)c3)C(=O)O[C@@H]12	1.5 (inactive)
COC(=O)[C@@]1(Cc2ccccc2)[C@H]2c3cc(C(=O)N(C)C)n(CCn4cc([N+](=O)[O-])nc4C)c3C[C@H]2CN1C(=O)c1ccccc1	-0.106 (inactive)
Cc1ccc(N2C(=O)c3ccccc3[C@](C)(C(=O)NCc3ccccc3)[C@@H]2c2ccc(CO)cc2)nc1	-0.0691 (inactive)
COC(=O)[C@@]1(Cc2ccc(F)cc2)[C@H]2c3cc(C(=O)N4CCCC4)n(C)c3C[C@H]2CN1C(=O)c1ccccc1	-2.19 (inactive)
CC(C)C(=C=CC[C@@H](O)c1cccc(OCCO)c1)C[C@@H](O)c1ccccn1	0.111 (inactive)
O=C(O)[C@H]1C[C@H]2C(=O)N[C@@H](Cc3ccccc3)C(=O)N2[C@H]1c1cccc(OCCO)c1	-0.129 (inactive)
COc1ccc([Si](C)(C)[C@@H]2[C@@H](CC(=O)N3Cc4ccccc4C[C@H]3CO)O[C@]3(C(=O)N(Cc4ccc(N5CCC5=O)cc4)c4ccccc43)[C@H]2C)cc1	-1.12 (inactive)
Cc1ccc([C@H]2C(C(=O)O)=C[C@@H](C(C)(C)C)N2S(=O)(=O)c2ccc(C)cc2)cc1	0.0856 (inactive)
CN1C(=O)[C@@]2(Cc3ccccc3)N=C(c3ccc(OCCCO)cc3)O[C@H]2c2ccccc21	-0.528 (inactive)
COCCCNC(=O)[C@@]1(Sc2ccc(C)cc2)CC(=O)N(C(C)C)[C@@H]1c1ccc(CO)cc1I	-2.25 (inactive)
CC(C)C(=C=CC[C@@H](O)c1cccc(OCCO)c1)C[C@@H](O)COCc1ccccc1	-0.952 (inactive)
COC(=O)[C@@]1(Cc2ccccc2)[C@H]2c3cc(C(=O)N4CCCC4)n(CCSCCO)c3C[C@H]2CN1C(=O)c1ccccc1	-0.393 (inactive)
CCOC(=O)C1=C[C@@H](C(C)(C)C)N(S(=O)(=O)c2ccc(C)cc2)[C@H]1c1cccc(Cl)c1	-0.517 (inactive)
C=C[C@H](C)[C@H](OC(=O)Nc1ccc(OC)cc1)c1ccc(OCCO)cc1	-0.921 (inactive)
C[C@]1(C(=O)O)c2ccccc2C(=O)N(Cc2ccc(OC(F)(F)F)cc2)[C@H]1c1ccc(CO)cc1	0.524 (inactive)

molecular target: Fibroblast growth factor 10 (Homo sapiens) (UniProt O15520); assay: compounds binding fibroblast growth factor 10 – biochemical, small-molecule microarray, 635 nm fluorescence, primary screen (AID 1102); settings: FGF10 binding, fluorescence 635 nm, higher = more signal
Sequence (O15520 whole entry, looked up): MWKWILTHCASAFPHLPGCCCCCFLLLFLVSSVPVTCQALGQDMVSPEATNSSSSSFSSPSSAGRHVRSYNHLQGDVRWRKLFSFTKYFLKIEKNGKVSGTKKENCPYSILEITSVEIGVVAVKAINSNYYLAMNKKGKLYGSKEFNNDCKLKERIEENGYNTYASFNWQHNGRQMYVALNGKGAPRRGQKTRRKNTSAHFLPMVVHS

Compound	composite z-score
COc1cc(NN2C(C(O)c3ccc(I)cc3)C=CC3C(=O)N(c4ccccc4)C(=O)C32)cc(OC)c1OC (configuration not stated)	1.17
CN(C)CCCC[C@@H]1NC(=O)[C@@H]2C[C@H](C(=O)O)[C@H](c3cccc(OCCO)c3)N2C1=O	-0.376
CN1C(=O)C2C=CC(C(O)c3cc(C(F)(F)F)cc(C(F)(F)F)c3)N(Nc3ccccc3)C2C1=O (configuration not stated)	0.0307
C=C(/C(=C/C[C@H](OC(=O)c1ccncc1)c1ccccc1OCCO)c1cnc2ccccc2c1)C(C)C	1.47
COC(=O)[C@@]1(Cc2ccccc2CN=[N+]=[N-])N=C(c2ccc(OCCCO)cc2)O[C@H]1c1ccccc1	-0.438
C=CCC(OC(C)=O)[C@@H]1[C@@H](N(Cc2cccc3ccccc23)C(=O)c2ccc(-c3ccccc3)cc2)c2cc(OCCCO)ccc2N1C(=O)c1ccc(-c2ccccc2)cc1 (some centres not stated)	-0.221
COC(=O)[C@@]1(Cc2ccc(F)cc2)[C@H]2c3cc(C(=O)N(C)C)n(Cc4c(CO)[nH]cc(C)c4=O)c3C[C@H]2CN1C(=O)c1ccccc1	0.663
CN(C)C(=O)[C@]1(CCS(=O)(=O)c2ccccc2)N=C(c2ccc(OCCCO)cc2)O[C@@H]1c1ccccc1	1.48
CC(C)OC(=O)CC(=O)CC(O)c1ccc([N+](=O)[O-])cc1 (configuration not stated)	0.314
CCN(CC)c1ccc(N2CC=CC34O[C@@H]5/C=C\CCC(C)OC(=O)C5[C@H]3C(=O)N(C(C)CO)[C@@H]4C2=O)cc1 (some centres not stated)	-0.408
Cc1ccc(C(C)CC(O)C2C=CC3C(=O)N(c4ccccc4)C(=O)C3N2Nc2ccc(C#N)cc2)o1 (configuration not stated)	1.12
Cc1ccc(F)cc1S(=O)(=O)N[C@@H]1CCN(Cc2cccc3[nH]ccc23)C1	0.67
O=C1C2C=CC(C(O)c3ccco3)N(Nc3ccccc3)C2C(=O)N1c1ccccc1 (configuration not stated)	-0.322
CCOC(=O)C1=CCC(c2ccco2)N(S(=O)(=O)c2ccc(C)cc2)C1 (configuration not stated)	1.12
O=C(NCCN1CCOCC1)[C@@H]1c2ccccc2C(=O)N(Cc2ccccc2)[C@H]1c1ccc(CO)cc1	-0.765
CCOC(=O)C1=C[C@@H](c2ccccc2)N(S(=O)(=O)c2ccc(C)cc2)[C@H]1c1ccccc1	-0.0005
COCCOC(=O)N1C(=O)[C@@]2(c3cc(C#Cc4ccc(OC)cc4)ccc31)[C@H](c1ccc(OCCO)cc1)N1[C@H](c3ccccc3)[C@H](c3ccccc3)OC(=O)[C@H]1[C@@H]2C(=O)Nc1nc2ccccc2s1	1.06
[N-]=[N+]=Nc1ccccc1C[C@]1(C(=O)O)N=C(c2ccc(OCCCO)cc2)O[C@H]1c1ccccc1N=[N+]=[N-]	0.445

Compound	composite z-score
CC=CC(O)C1C=CC2C(=O)NC(=O)C2N1Nc1ccccn1 (configuration not stated)	0.22
CCOC(=O)C1=C[C@@H](C(C)(C)C)N(S(=O)(=O)c2ccc(C)cc2)[C@H]1c1ccccc1	0.982
COC(=O)[C@@]1(Cc2ccc(F)cc2)[C@H]2c3cc(C(=O)N4CCCC4)n(CC4CC4)c3C[C@H]2CN1C(=O)c1ccccc1	0.692
CO[C@H]1O[C@H](CO)[C@@H](OC(=O)Nc2ccc(C#N)cc2)[C@@H]2OC(=O)[C@H](Cc3cccc(Br)c3)C/C=C/C[C@@H](Cc3cccc(Br)c3)C(=O)O[C@@H]12	0.788
COC(=O)[C@@]1(Cc2ccccc2)[C@H]2c3cc(C(=O)N(C)C)n(CCn4cc([N+](=O)[O-])nc4C)c3C[C@H]2CN1C(=O)c1ccccc1	0.937
Cc1ccc(N2C(=O)c3ccccc3[C@](C)(C(=O)NCc3ccccc3)[C@@H]2c2ccc(CO)cc2)nc1	0.0497
COC(=O)[C@@]1(Cc2ccc(F)cc2)[C@H]2c3cc(C(=O)N4CCCC4)n(C)c3C[C@H]2CN1C(=O)c1ccccc1	0.549
CC(C)C(=C=CC[C@@H](O)c1cccc(OCCO)c1)C[C@@H](O)c1ccccn1	0.285
O=C(O)[C@H]1C[C@H]2C(=O)N[C@@H](Cc3ccccc3)C(=O)N2[C@H]1c1cccc(OCCO)c1	0.986
COc1ccc([Si](C)(C)[C@@H]2[C@@H](CC(=O)N3Cc4ccccc4C[C@H]3CO)O[C@]3(C(=O)N(Cc4ccc(N5CCC5=O)cc4)c4ccccc43)[C@H]2C)cc1	0.46
Cc1ccc([C@H]2C(C(=O)O)=C[C@@H](C(C)(C)C)N2S(=O)(=O)c2ccc(C)cc2)cc1	1.1
CN1C(=O)[C@@]2(Cc3ccccc3)N=C(c3ccc(OCCCO)cc3)O[C@H]2c2ccccc21	1.3
COCCCNC(=O)[C@@]1(Sc2ccc(C)cc2)CC(=O)N(C(C)C)[C@@H]1c1ccc(CO)cc1I	-0.0668
CC(C)C(=C=CC[C@@H](O)c1cccc(OCCO)c1)C[C@@H](O)COCc1ccccc1	0.543
COC(=O)[C@@]1(Cc2ccccc2)[C@H]2c3cc(C(=O)N4CCCC4)n(CCSCCO)c3C[C@H]2CN1C(=O)c1ccccc1	0.283
CCOC(=O)C1=C[C@@H](C(C)(C)C)N(S(=O)(=O)c2ccc(C)cc2)[C@H]1c1cccc(Cl)c1	0.907
C=C[C@H](C)[C@H](OC(=O)Nc1ccc(OC)cc1)c1ccc(OCCO)cc1	-1.12
C[C@]1(C(=O)O)c2ccccc2C(=O)N(Cc2ccc(OC(F)(F)F)cc2)[C@H]1c1ccc(CO)cc1	0.0104
